High-throughput results as filed in PubChem.
WRN inhibitor: inhibitors of human WRN helicase. Q14191. WRN helicase unwinding, fluorescent forked duplex, kinetic. Potency, µM (titrated, usually from 114 µM), for the others: at the highest dose activity change, negative = inhibition, hits mostly inhibitors. hit rate 0.46% among 360,000. AID 651768; also: potency is read from the fitted curve at half-maximal effect; % is scaled to controls: 0 for no effect and ±100 for the full control effect; nearly all actives have a fitted effect of over 55% in size
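WRN at 20 nM final was preincubated with compound for 15 min at room temperature; reaction started with 100 nM forked duplex oligonucleotide carrying fluorophore and quencher plus 2 mM ATP (final). Unwinding followed kinetically by red fluorescence (ex 525/em 598 nm).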
POLI inh: blocks human DNA polymerase iota activity | hit rate 1% among 390,000 | Q9UNA4 | Potency, µM (series often up to 115 µM), for inactives: at the top dose activity, negative = inhibition, actives largely listed as inhibitors | Pol iota fluorescent replication assay, 10 min; also: potency is read from the fitted curve at half-maximal effect
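Pol iota at 10 nM preincubated 15 min with compounds at room temperature; reaction started with fluorescent substrate, 50 nM final. Fluorescence read kinetically at 0 and 10 min; buffer-only wells as negative control.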
Pol kappa inh-1: blocks human DNA polymerase kappa activity. hit rate 0.53% among 400,000. Q9UBT6. Potency, µM (series often up to 107 µM), for inactives: at the highest dose activity, negative = inhibition, most hits filed as inhibitors. purified Pol kappa, fluorescent DNA synthesis assay, 10 min. AID 588579; also: potency is read from the fitted curve at half-maximal effect; % is scaled to controls: 0 for no effect and ±100 for the full control effect
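50 nM final substrate added after 15 min RT preincubation of 10 nM Pol kappa with compound; fluorescence read at 0 and 10 min.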
Pol eta inh-1: DNA polymerase eta (human) inhibition | Q9Y253 | recombinant Pol eta, fluorescent DNA replication assay | Potency, µM (top dose mostly 114 µM), for inactives: at the top dose activity change, negative = inhibition, hits mostly inhibitors | hit rate 1.2% among 390,000 | AID 588591; also: potency is read from the fitted curve at half-maximal effect; % is scaled to controls: 0 for no effect and ±100 for the full control effect
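Pol eta at 10 nM preincubated with compounds 15 min at room temperature; reaction started with fluorescent substrate (50 nM final) and read kinetically at 0 and 10 min.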
PI5P4K alpha inh: PI5P4K alpha (human) kinase inhibition; max response, %; hit rate 1.2% among 330,000; AID 652105; PI5P4Kalpha enzyme, ADP-Glo luminescence, 60 min; stronger effect = lower value; active = max response of -50% or lower; inconclusive = between -30% and -50%; inactive = -30% or higher; also: value at the top dose of about 77 µM; % is scaled to controls: 0 for no effect and ±100 for the full control effect
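Enzyme plus substrate dispensed, test compounds pinned in, then ATP (5 microM final) added. After 60 min at RT, ADP-Glo reagent 1 for 45 min and reagent 2 for 30 min preceded luminescence imaging.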
Pol beta inh: inhibitors of human DNA polymerase beta | P06746 | Pol beta primer extension/strand displacement, fluorescence kinetic | Potency, µM (top dose mostly 114 µM), inactives show at the highest dose activity change, negative = inhibition, actives largely listed as inhibitors | hit rate 1.3% among 340,000; also: potency is read from the fitted curve at half-maximal effect; % is scaled to controls: 0 for no effect and ±100 for the full control effect
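Human Pol beta at 10 nM; strand-displacement substrate 50 nM final. Compound exposure 15 min at room temperature before start, reaction 10 min at room temperature.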
Pol iota confirm: Inhibitors of human DNA polymerase iota, confirmation | shares compounds with Pol kappa inh-1 | Pol iota primer extension, TAMRA/BHQ fluorescence | Potency, µM, actives largely listed as inhibitors | hit rate 77% among 1,500 | AID 720496; also: potency is read from the fitted curve at half-maximal effect
GALK confirm: confirmation of human galactokinase (GALK) inhibitors; shares compounds with Pol eta inh-1; purified GALK, Kinase-Glo ATP depletion luminescence; Potency, µM (top dose mostly 115 µM), inactives show at the highest dose activity, negative = inhibition, actives largely listed as inhibitors; hit rate 70% among 150; AID 2015
GALK redox cs: generates H2O2 by redox cycling, flagging GALK artifacts | shares compounds with Pol eta inh-1 | Phenol red-HRP H2O2 redox cycling, absorbance 600 nm | Potency, µM (top dose mostly 115 µM), for the others: top-dose activity change, negative = H2O2 signal, usual class: inhibitors | hit rate 40% among 150 | AID 2035
HEK293 viability: HEK-293 cytotoxicity, GALK inhibitor secondary. shares compounds with Pol eta inh-1. HEK-293 viability, ATP luminescence (CellTiter-Glo), 24/48 h. Potency, µM (titrated, usually from 46.1 µM), without a hit: top-dose activity change, negative = cytotoxicity, usual class: inhibitors. hit rate 10% among 170; also: potency is read from the fitted curve at half-maximal effect; % is scaled to controls: 0 for no effect and ±100 for the full control effect
Pol kappa inh-2: confirmation of human DNA polymerase kappa inhibitors; shares compounds with Pol eta inh-1; purified Pol-kappa, fluorescent strand-displacement substrate; Potency, µM, usual class: inhibitors; hit rate 76% among 920; AID 720501; also: potency is read from the fitted curve at half-maximal effect
Pol eta inh-2: Pol eta (human) inhibition, cherry-pick confirmation | shares compounds with Pol eta inh-1 | Potency, µM, usual class: inhibitors | Pol eta primer extension, TAMRA/BHQ fluorescence, 10 min | hit rate 64% among 2,600; also: potency is read from the fitted curve at half-maximal effect
* hit, by the source's call; ? = inconclusive; . = no result given; [ ] = another dose, or the depositor's remark. Hits are enriched below; roughly 2.8% of the tested compounds scored in any of these assays. Unless noted, calls follow the shape of the dose curve; as a rule, active = well fitted curve in the direction sought with a large enough effect; inconclusive = small, poorly fitted or top-dose-only effect, or another doubt; inactive = no such curve, though single readings can be large; an effect the other way counts as inactive or inconclusive.

SMILES	WRN inhibitor	POLI inh	Pol kappa inh-1	Pol eta inh-1	PI5P4K alpha inh	Pol beta inh	Pol iota confirm	Pol eta inh-2	others
Cc1ccc(NCc2ccccc2OCc2ccccc2F)cc1	-3%	4%	-11%	6%	21	-1%	.	.
O=C(CSCc1nc2scc(-c3cccs3)c2c(=O)[nH]1)Nc1ccccn1	-30%	-27%	-13%	-11%	-23	-8%	.	.
CC1(C)C=C2C(=NN(c3ccccc3)C(N)=C2C#N)CO1	3%[57.1 µM]	14µM*	-3%	18µM*	6	-13%	?	.	GALK confirm=27µM*;GALK redox cs=12µM*;HEK293 viability=1%
COCCNC(=O)CSC1=N/C(=C/c2ccc(Cl)c(Cl)c2)C(=O)N1c1ccccc1F	-14%	0%	-12%	-24%	2	-8%	.	.
COc1ccc(C2=Nn3c(nnc3-c3ccncc3)SC2)cc1OC	-5%	-10%	16%	-11%	.	-4%	.	.
COc1ccc(-c2csc(NC(=O)c3ccccc3NS(=O)(=O)c3ccc(F)c(F)c3)n2)cc1	?	?	?	?	-23	?	?	?	GALK confirm=38µM*;GALK redox cs=5%;HEK293 viability=4µM*;Pol kappa inh-2=?
Cc1nc(NS(=O)(=O)c2ccc(Cl)s2)c2c3c(sc2n1)CCCC3	-16%	0%	-21%	-5%	0	-23%	.	.	GALK confirm=?;GALK redox cs=3%;HEK293 viability=3%
CNc1c2cccc(C)c2nc2c(C(=O)NCCN(C)C)cccc12	-10%	11µM*	8.9µM*	3.5µM*	6	.	3*	38*
NC(=O)C1CCN(C2=C(Cl)C(=O)c3ccccc3C2=O)CC1	-23%[57.1 µM]	2.8µM*	-9%	6.3µM*	.	?	42*	21*	GALK confirm=19µM*;GALK redox cs=24µM*;HEK293 viability=?
N[C@@H](CCC(=O)N[C@@H](CSN=O)C(=O)NCC(=O)O)C(=O)O	-7%	7%	17%	-16%	-27	.	.	.
Cn1cccc1CC(=O)N/N=C/C=C/c1ccco1	?	18µM*	35µM*	?	-55*	25µM*	67*	?	Pol kappa inh-2=38*
O=C(Cc1cccs1)N/N=C/C=C/c1ccco1	?	28µM*	79µM*	8.9µM*	-58*	18µM*	?	?	Pol kappa inh-2=30*
